Eight sequences from publication PMC7862700, “An all-to-all approach to the identification of sequence-specific readers for epigenetic DNA modifications on cytosine” can be followed below.

What all share (test): DAPPL (digital affinity profiling via proximity ligation, sequencing); 10 mM Tris-HCl pH 7.5, 50 mM NaCl, 1 mM DTT, 4% glycerol, room temperature, 30 min; GST-TFs on glutathione beads, 16-mer random dsDNA library, 0.1% formaldehyde crosslink after washing; high values mean tight binding
What all share (settings): protein: recombinant; tags: N-terminal GST; dsDNA, one strand shown

One test addresses T1, FLI1 (Homo sapiens, UniProt Q01543 1-452).
T1 sequence: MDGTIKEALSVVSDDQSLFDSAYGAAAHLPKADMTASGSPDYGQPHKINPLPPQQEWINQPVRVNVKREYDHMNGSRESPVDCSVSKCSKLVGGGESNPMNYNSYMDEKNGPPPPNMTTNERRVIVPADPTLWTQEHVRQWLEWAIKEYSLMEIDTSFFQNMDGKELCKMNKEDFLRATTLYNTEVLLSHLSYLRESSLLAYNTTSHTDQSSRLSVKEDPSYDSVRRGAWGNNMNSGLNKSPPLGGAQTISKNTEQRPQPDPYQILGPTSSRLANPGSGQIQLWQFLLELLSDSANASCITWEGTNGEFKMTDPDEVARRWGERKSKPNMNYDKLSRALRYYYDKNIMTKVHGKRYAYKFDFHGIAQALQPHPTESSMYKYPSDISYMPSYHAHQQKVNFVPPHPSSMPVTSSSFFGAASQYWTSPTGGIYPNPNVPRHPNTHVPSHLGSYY
In a few lines:
(§1)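 Human transcription factors were made in yeast as GST fusions, captured on glutathione beads and barcoded with DNA. With a tag-only sample included, the pool was incubated with 200 nmole of a random double-stranded 16-mer DNA library in Tris/NaCl/DTT/glycerol buffer at room temperature for 30 min, then crosslinked with 0.1% formaldehyde after washing, ligated by proximity, amplified and sequenced. For binding signal, each hexamer's read frequency for a factor is divided by its frequency for the tag-only sample.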

Another test concerns the target T2, ELK1 (Homo sapiens, UniProt P19419 1-428).
T2 sequence: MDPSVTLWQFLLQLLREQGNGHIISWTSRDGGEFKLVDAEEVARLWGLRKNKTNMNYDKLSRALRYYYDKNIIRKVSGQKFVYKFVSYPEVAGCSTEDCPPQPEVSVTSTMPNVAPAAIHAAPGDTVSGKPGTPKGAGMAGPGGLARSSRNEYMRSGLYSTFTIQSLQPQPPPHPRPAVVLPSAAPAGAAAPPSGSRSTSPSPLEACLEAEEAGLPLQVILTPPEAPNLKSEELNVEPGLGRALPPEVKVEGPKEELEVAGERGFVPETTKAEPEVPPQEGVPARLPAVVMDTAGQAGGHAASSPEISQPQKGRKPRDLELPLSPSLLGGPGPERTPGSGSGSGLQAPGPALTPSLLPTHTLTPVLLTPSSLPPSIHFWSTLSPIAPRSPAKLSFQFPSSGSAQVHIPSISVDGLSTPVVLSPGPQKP
The method, boiled down: as §1

Another test deals with T3, GABPA (Homo sapiens, UniProt Q06546 1-454).
T3 sequence: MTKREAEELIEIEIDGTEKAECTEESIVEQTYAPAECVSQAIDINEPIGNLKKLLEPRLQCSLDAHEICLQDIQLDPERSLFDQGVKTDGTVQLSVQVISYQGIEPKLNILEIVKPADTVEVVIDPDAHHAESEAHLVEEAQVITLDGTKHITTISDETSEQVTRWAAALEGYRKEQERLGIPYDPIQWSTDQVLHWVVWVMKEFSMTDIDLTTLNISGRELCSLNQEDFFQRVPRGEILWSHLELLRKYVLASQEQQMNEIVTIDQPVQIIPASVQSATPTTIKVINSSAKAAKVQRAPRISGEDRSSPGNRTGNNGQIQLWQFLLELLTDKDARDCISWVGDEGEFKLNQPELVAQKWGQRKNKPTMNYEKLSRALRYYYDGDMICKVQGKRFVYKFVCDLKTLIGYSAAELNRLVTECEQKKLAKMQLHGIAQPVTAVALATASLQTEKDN
The method, boiled down:
as §1

The next test addresses T4, ERG (Homo sapiens, UniProt P11308 1-479).
T4 sequence: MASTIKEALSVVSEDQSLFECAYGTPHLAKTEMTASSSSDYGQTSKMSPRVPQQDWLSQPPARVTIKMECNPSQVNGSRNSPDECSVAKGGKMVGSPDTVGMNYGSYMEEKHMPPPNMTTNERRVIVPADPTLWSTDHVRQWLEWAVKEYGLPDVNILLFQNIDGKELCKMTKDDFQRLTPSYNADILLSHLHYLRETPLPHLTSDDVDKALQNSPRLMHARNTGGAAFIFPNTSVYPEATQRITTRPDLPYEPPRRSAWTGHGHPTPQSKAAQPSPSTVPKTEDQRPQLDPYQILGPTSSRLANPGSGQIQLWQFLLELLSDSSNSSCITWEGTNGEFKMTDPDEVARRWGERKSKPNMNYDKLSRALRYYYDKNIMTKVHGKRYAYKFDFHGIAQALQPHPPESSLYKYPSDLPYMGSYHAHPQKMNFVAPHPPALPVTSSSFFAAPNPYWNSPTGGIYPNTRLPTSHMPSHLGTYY
The method, boiled down:
as §1

Another test addresses ELF1 (Homo sapiens, UniProt P32519 1-619). In a few lines: as §1
In another test the target is T5, EHF (Homo sapiens, UniProt Q9NZC4 1-300).
T5 sequence: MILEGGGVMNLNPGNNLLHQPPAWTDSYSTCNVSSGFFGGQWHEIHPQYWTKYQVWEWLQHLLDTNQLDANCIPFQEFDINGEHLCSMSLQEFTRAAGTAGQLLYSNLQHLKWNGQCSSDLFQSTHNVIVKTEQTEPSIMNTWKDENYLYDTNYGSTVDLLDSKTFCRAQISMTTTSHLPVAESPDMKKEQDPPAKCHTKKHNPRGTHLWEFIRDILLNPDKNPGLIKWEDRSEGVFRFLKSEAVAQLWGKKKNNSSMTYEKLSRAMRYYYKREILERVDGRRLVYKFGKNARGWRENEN
The method, boiled down: as §1

For a further test, the target named is SPI1 (Homo sapiens, UniProt P17947 1-270). The method, boiled down:
as §1

A further test concerns the target SPIB (Homo sapiens, UniProt Q01892 1-262). In a few lines: as §1
The target in a further test is T6, ELK3 (Homo sapiens, UniProt P41970 1-407).
T6 sequence: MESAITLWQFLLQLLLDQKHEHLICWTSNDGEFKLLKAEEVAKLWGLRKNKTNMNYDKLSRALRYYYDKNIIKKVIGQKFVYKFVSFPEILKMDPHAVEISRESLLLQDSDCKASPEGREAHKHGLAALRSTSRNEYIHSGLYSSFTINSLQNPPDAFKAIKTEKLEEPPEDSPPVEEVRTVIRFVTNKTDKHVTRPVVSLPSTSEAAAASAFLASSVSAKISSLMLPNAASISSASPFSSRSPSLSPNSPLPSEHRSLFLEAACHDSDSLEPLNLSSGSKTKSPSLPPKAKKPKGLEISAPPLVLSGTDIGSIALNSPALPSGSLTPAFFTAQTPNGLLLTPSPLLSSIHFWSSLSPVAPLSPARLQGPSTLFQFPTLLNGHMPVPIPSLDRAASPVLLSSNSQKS
In a few lines:
as §1

SPIB, sequence (Q01892 whole entry): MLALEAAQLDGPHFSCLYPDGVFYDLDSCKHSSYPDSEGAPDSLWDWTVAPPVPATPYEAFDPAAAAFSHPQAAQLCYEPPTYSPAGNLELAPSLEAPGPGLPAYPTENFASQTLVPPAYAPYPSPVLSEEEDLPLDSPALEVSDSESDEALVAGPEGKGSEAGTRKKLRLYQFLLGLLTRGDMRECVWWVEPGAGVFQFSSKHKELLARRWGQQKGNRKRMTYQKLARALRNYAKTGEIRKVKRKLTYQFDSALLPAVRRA
ELF1, sequence (P32519 whole entry): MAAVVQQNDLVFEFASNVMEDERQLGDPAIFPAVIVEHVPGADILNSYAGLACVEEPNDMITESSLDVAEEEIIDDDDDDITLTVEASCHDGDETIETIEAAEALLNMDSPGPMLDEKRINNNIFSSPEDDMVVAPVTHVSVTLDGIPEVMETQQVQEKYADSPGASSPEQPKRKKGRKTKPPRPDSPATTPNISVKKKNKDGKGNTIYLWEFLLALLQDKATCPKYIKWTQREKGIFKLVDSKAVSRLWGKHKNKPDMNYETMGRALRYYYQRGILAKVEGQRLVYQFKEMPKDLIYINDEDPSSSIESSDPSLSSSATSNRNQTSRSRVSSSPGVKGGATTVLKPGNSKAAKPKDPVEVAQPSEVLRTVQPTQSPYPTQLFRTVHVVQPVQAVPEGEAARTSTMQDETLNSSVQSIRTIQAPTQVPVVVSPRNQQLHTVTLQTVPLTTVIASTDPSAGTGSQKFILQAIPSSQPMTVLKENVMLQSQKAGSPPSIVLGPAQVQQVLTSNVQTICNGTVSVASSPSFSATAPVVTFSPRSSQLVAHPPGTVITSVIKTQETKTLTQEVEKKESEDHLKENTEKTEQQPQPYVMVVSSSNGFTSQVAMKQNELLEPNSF

Regarding TGAAAC, the binding signal was 1.31 fold enrichment (6-mer frequency, TF over GST control) with FLI1; 1.29 fold enrichment (6-mer frequency, TF over GST control) with ELK1; 1.25 fold enrichment (6-mer frequency, TF over GST control) with GABPA; 1.16 fold enrichment (6-mer frequency, TF over GST control) with ERG; 1.4 fold enrichment (6-mer frequency, TF over GST control) with ELF1; 1.28 fold enrichment (6-mer frequency, TF over GST control) in the test with EHF. Also, the binding signal with SPI1 is 1.28 fold enrichment (6-mer frequency, TF over GST control); with SPIB, 1.18 fold enrichment (6-mer frequency, TF over GST control); with ELK3 it was 1.33 fold enrichment (6-mer frequency, TF over GST control).
With GCTCAG, the binding signal with FLI1 is 1.16 fold enrichment (6-mer frequency, TF over GST control); with ELK1 it was 1.17 fold enrichment (6-mer frequency, TF over GST control); with GABPA it was 1.24 fold enrichment (6-mer frequency, TF over GST control); with ERG, 1.18 fold enrichment (6-mer frequency, TF over GST control); in the test with ELF1, 1.21 fold enrichment (6-mer frequency, TF over GST control); in the test with EHF, 1.11 fold enrichment (6-mer frequency, TF over GST control). Moreover, the binding signal with SPI1 is 1.07 fold enrichment (6-mer frequency, TF over GST control); with SPIB, 1.12 fold enrichment (6-mer frequency, TF over GST control); in the test with ELK3, 1.11 fold enrichment (6-mer frequency, TF over GST control).
With TACTTA, the binding signal is 1.17 fold enrichment (6-mer frequency, TF over GST control) in the test with FLI1; 1.18 fold enrichment (6-mer frequency, TF over GST control) with ELK1; 1.15 fold enrichment (6-mer frequency, TF over GST control) with GABPA; 1.16 fold enrichment (6-mer frequency, TF over GST control) with ERG; 1.22 fold enrichment (6-mer frequency, TF over GST control) with ELF1; 1.33 fold enrichment (6-mer frequency, TF over GST control) with EHF. Further, the binding signal with SPI1 was 1.21 fold enrichment (6-mer frequency, TF over GST control); with SPIB, 1.15 fold enrichment (6-mer frequency, TF over GST control); with ELK3, 1.42 fold enrichment (6-mer frequency, TF over GST control).
Take GAAATT: the binding signal in the test with FLI1 was 1.23 fold enrichment (6-mer frequency, TF over GST control); with ELK1, 1.15 fold enrichment (6-mer frequency, TF over GST control); with GABPA, 1.29 fold enrichment (6-mer frequency, TF over GST control); with ERG, 1.32 fold enrichment (6-mer frequency, TF over GST control); in the test with ELF1, 1.23 fold enrichment (6-mer frequency, TF over GST control); in the test with EHF, 1.36 fold enrichment (6-mer frequency, TF over GST control). In addition, the binding signal in the test with SPI1 was 1.23 fold enrichment (6-mer frequency, TF over GST control); in the test with SPIB, 1.3 fold enrichment (6-mer frequency, TF over GST control); in the test with ELK3, 1.28 fold enrichment (6-mer frequency, TF over GST control).
TGGAAA: the binding signal in the test with FLI1 is 1.09 fold enrichment (6-mer frequency, TF over GST control); with ELK1, 1.12 fold enrichment (6-mer frequency, TF over GST control); in the test with GABPA, 1.19 fold enrichment (6-mer frequency, TF over GST control); in the test with ERG it was 1.11 fold enrichment (6-mer frequency, TF over GST control); with ELF1, 1.04 fold enrichment (6-mer frequency, TF over GST control); with EHF, 1.1 fold enrichment (6-mer frequency, TF over GST control). Further, the binding signal in the test with SPI1 is 1.16 fold enrichment (6-mer frequency, TF over GST control); in the test with SPIB, 1.17 fold enrichment (6-mer frequency, TF over GST control); in the test with ELK3, 1.15 fold enrichment (6-mer frequency, TF over GST control).
With CTTGTC, the binding signal was 1.17 fold enrichment (6-mer frequency, TF over GST control) with FLI1; 1.33 fold enrichment (6-mer frequency, TF over GST control) with ELK1; 1.32 fold enrichment (6-mer frequency, TF over GST control) in the test with GABPA; 1.19 fold enrichment (6-mer frequency, TF over GST control) with ERG; 1.22 fold enrichment (6-mer frequency, TF over GST control) with ELF1; 1.19 fold enrichment (6-mer frequency, TF over GST control) in the test with EHF. For the same sequence, the binding signal with SPI1 was 1.35 fold enrichment (6-mer frequency, TF over GST control); in the test with SPIB, 1.23 fold enrichment (6-mer frequency, TF over GST control); in the test with ELK3 it was 1.34 fold enrichment (6-mer frequency, TF over GST control).
On to TACGGA, for which the binding signal with FLI1 is 1.26 fold enrichment (6-mer frequency, TF over GST control); in the test with ELK1 it was 1.25 fold enrichment (6-mer frequency, TF over GST control); in the test with GABPA it was 1.21 fold enrichment (6-mer frequency, TF over GST control); with ERG it was 1.37 fold enrichment (6-mer frequency, TF over GST control); with ELF1 it was 1.3 fold enrichment (6-mer frequency, TF over GST control); in the test with EHF, 1.45 fold enrichment (6-mer frequency, TF over GST control). Also, the binding signal with SPI1 was 1.56 fold enrichment (6-mer frequency, TF over GST control); with SPIB it was 1.48 fold enrichment (6-mer frequency, TF over GST control); with ELK3, 1.43 fold enrichment (6-mer frequency, TF over GST control).
Consider ATATTC, for which the binding signal in the test with FLI1 is 1.24 fold enrichment (6-mer frequency, TF over GST control); with ELK1 it was 1.2 fold enrichment (6-mer frequency, TF over GST control); with GABPA, 1.24 fold enrichment (6-mer frequency, TF over GST control); with ERG it was 1.18 fold enrichment (6-mer frequency, TF over GST control); with ELF1 it was 1.28 fold enrichment (6-mer frequency, TF over GST control); in the test with EHF, 1.19 fold enrichment (6-mer frequency, TF over GST control). Besides, the binding signal in the test with SPI1 was 1.19 fold enrichment (6-mer frequency, TF over GST control); with SPIB, 1.22 fold enrichment (6-mer frequency, TF over GST control); with ELK3, 1.14 fold enrichment (6-mer frequency, TF over GST control).
